Data as given in PubChem BioAssay (Tox21).
Several values for one entry are separate records, joined by “and”; a condition that tells them apart may be missing. Identical values can stand only once. More than one record can exist for a structure, and the calls need not agree. Activity calls are given as the source filed them. Where a call stands in place of a potency, no number is given. Unless noted, calls come from the whole dose curve; as a rule, active = well fitted curve in the direction sought with a large enough effect in the repeat runs; inconclusive = weak or mixed curves; inactive = no such curve, though single readings can be large; an effect the other way counts as inactive or inconclusive.

Experiments:
[1] = qHTS assay to identify small molecule antagonists of the thyroid receptor (TR) signaling pathway - cell viability counter screen (AID 743064); note: nearly all actives have a fitted effect of over 50% in size; note: potency is the fitted concentration of half-maximal effect
Method in brief: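 In rat pituitary GH3.TRE-Luc reporter cells co-exposed to compound and 1 nM T3 for 23.5 h, cytotoxicity was assessed with CellTiter-Fluor in the same wells, read by fluorescence.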

[2] = target: Estrogen receptor (Homo sapiens) (UniProt P03372); test: qHTS assay to identify small molecule antagonists of the estrogen receptor alpha (ER-alpha) signaling pathway (AID 743069; active = well fitted curve in the direction sought with a large enough effect in the signal ratio in the repeat runs, not every such curve was filed as active; inconclusive = weak or mixed curves, or effect the other way; inactive = no such curve, though single readings can be large or run the other way; the % refers to the signal ratio; note: potency is the fitted concentration of half-maximal effect)
Estrogen receptor (Homo sapiens), sequence (P03372 whole entry, looked up): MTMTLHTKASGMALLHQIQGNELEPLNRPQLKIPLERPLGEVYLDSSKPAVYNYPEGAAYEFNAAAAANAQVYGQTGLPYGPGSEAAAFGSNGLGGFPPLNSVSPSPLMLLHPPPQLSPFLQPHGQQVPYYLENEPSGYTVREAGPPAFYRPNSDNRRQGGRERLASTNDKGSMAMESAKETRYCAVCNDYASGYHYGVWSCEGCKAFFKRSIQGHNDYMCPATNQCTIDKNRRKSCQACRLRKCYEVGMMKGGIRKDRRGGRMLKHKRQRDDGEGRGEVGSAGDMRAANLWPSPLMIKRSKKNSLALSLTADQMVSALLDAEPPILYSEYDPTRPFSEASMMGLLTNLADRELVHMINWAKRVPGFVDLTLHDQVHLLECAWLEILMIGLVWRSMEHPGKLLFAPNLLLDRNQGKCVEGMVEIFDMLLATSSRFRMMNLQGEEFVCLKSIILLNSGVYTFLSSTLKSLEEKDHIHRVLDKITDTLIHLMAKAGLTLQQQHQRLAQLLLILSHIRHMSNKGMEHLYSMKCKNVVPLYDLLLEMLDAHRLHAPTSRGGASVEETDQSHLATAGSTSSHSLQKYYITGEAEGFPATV
Method in brief: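 Fluorescence intensity from a beta-lactamase FRET substrate served as the read-out. Cells: HEK293 with stably integrated ER-alpha-UAS-bla reporter. Agonist 17beta-estradiol was co-added with compounds; incubation 18 hr at 37C, substrate 2 hr at room temperature.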

[3] = qHTS assay to identify small molecule antagonists of the estrogen receptor alpha (ER-alpha) signaling pathway - cell viability counter screen (AID 743074; calls by dose curve; note: nearly all actives have a fitted effect of over 45% in size)
[4] = target: Estrogen receptor (Homo sapiens) (UniProt P03372); test: qHTS assay to identify small molecule agonists of the estrogen receptor alpha (ER-alpha) signaling pathway (AID 743075; calls by dose curve)
[5] = target: Estrogen receptor (Homo sapiens) (UniProt P03372); test: qHTS assay to identify small molecule agonists of the estrogen receptor alpha (ER-alpha) signaling pathway using the BG1 cell line (AID 743079); note: nearly all actives have a fitted effect of over 20% in size
[6] = qHTS assay to identify small molecule antagonists of the estrogen receptor alpha (ER-alpha) signaling pathway using the BG1 cell line (AID 743080; calls by dose curve; note: series mostly up to about 70 µM; nearly all actives have a fitted effect of over 25% in size)
Method in brief: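 Antagonist mode: compounds in DMSO were pinned onto BG1-Luc-4E2 cells alongside 17beta-estradiol agonist, incubated 21.5 h, and ERE-driven luciferase measured with ONE-Glo. Cytotoxicity was multiplexed using CellTiter-Fluor fluorescence.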

[7] = qHTS assay to identify small molecule antagonists of the estrogen receptor alpha (ER-alpha) signaling pathway using the BG1 cell line - cell viability counter screen (AID 743081);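 note: compound given together with 17beta-estradiol as the ER stimulus; nearly all actives have a fitted effect of over 45% in size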; note: potency is the fitted concentration of half-maximal effect
[8] = target: Aromatase (Homo sapiens) (UniProt P11511); test: qHTS assay to identify aromatase inhibitors (AID 743083); note: nearly all actives have a fitted effect of over 55% in size; note: potency is the fitted concentration of half-maximal effect
Aromatase (Homo sapiens), sequence (P11511 whole entry, looked up): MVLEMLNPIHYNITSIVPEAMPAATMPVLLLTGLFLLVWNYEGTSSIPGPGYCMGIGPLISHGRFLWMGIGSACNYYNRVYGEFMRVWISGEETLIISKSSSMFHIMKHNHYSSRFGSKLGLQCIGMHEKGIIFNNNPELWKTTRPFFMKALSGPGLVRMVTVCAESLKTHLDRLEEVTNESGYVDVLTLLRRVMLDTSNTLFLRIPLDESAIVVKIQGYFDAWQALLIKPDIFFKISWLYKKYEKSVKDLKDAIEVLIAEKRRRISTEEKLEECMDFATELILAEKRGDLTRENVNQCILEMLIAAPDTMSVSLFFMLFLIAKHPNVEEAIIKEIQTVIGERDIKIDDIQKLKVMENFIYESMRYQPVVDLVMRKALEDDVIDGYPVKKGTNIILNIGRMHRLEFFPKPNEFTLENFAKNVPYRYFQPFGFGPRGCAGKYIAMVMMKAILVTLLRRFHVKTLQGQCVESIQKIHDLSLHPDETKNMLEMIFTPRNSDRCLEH

[9] = qHTS assay to identify small molecule antagonists of the thyroid receptor (TR) signaling pathway (AID 743065); note: nearly all actives have a fitted effect of over 55% in size; note: potency is the fitted concentration of half-maximal effect
Method in brief: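 Antagonism measured as loss of luciferase signal in GH3 cells stably carrying a TRE-luciferase reporter, co-treated with compound and T3 (1 nM final) for 23.5 h at 37 C. Viability was read in the same well by CellTiter-Fluor.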

[10] = tested on: thyroid hormone receptor (rat, GH3 cells); test: qHTS assay to identify small molecule agonists of the thyroid receptor (TR) signaling pathway (AID 743066; calls by dose curve)

SMILES	Potency [1]	Potency [2]	outcome [3]	Potency [4]	Potency [5]	Potency [6]	Potency [7]	Potency [8]	Potency [9]	Potency [10]
O=[N+]([O-])c1cccc(Cl)c1Cl	inactive	inactive	inactive	inactive	inactive	inactive	inactive	inactive		
O=C(Cl)c1c(Cl)cccc1Cl		inactive	inactive	inactive	inactive	inactive	inactive	inactive	inactive	inactive
CC(C)(C)c1cc(O)c(C(C)(C)C)cc1O	48.6 µM (active)	43.6 µM [inconclusive] (active)	inactive	inactive			inactive	21.7 µM (active)		
O=S1(=O)N=C(O)c2ccccc21	inactive		inactive				inactive	inactive		
CC1=CCC(C(C)C)C=C1 (stereo unspecified)	inactive	inactive	inactive	inactive	inactive	inactive	inactive	inactive		
c1ccc(-c2nc[nH]c2-c2ccccc2)cc1	inactive		inactive				inactive	inactive		inactive
CC[C@@H]1C[C@H](N(Cc2cc(C(F)(F)F)cc(C(F)(F)F)c2)C(C)=O)c2cc(C(F)(F)F)ccc2N1C(=O)OC(C)C		inactive	inactive	inactive	inactive	inactive			inactive	inactive
O=c1[nH]cnc2ccccc12		inactive	inactive	inactive	inactive	inactive	inactive	inactive	inactive	inactive
CN(C)CCCNCCCN	inactive	inactive	inactive			inactive	inactive	inactive		
CC(C)c1ccc2c(C(C)C)cc(C(C)C)c(S(=O)(=O)O)c2c1		inactive	inactive	inactive	inactive	inactive	inactive	inactive	63.2 µM (active)	inactive
CCCC(=O)OCC		inactive	inactive	inactive	inactive	inactive	inactive	inactive	inactive	inactive
CCCCCCOC(=O)CCC	inactive						inactive	inactive		
C#CCOC(=O)[C@@H](C)Oc1ccc(Oc2ncc(Cl)cc2F)cc1	inactive		inactive	inactive	inactive	inactive	inactive	inactive		
CN1CCN(C2=Nc3ccccc3Sc3ccc(Cl)cc32)CC1	13.3 µM (active)		inactive				inactive	inactive		
NC[C@H]1O[C@H](O[C@H]2[C@H](O)[C@@H](O[C@H]3O[C@H](CO)[C@@H](O)[C@H](N)[C@H]3O)[C@H](N)C[C@@H]2N)[C@H](O)[C@@H](O)[C@@H]1O	inactive and 1.89 µM (active)		inactive				inactive	inactive		inactive
O=C(O)Cc1cc(I)c(Oc2ccc(O)c(I)c2)c(I)c1	inactive		inactive				inactive	inactive		
O=S1(=O)c2cccc3cccc(c23)N1CCCN1CCN(c2ccc(F)cc2)CC1	inactive			inactive			inactive	inactive		inactive

SMILES	Potency [1]	Potency [2]	outcome [3]	Potency [4]	Potency [5]	Potency [6]	Potency [7]	Potency [8]	Potency [9]	Potency [10]
Oc1ccc(O)c2c(O)cccc12		inactive	inactive	inactive	inactive	inactive	inactive	inactive	inactive	inactive
CC(C)CC=O		inactive	inactive	inactive	inactive	inactive	inactive	inactive	inactive	inactive
CCOc1ccc(NC(=O)CC(C)=O)cc1	inactive		inactive				inactive	inactive		
COCCCCCCCCOCCC[Si](C)(O[Si](C)(C)C)O[Si](C)(C)C	inactive							19.3 µM (active)		inactive
CCN(CC)CCOC(=O)C1(c2ccccc2)CCCC1		inactive	inactive	inactive	inactive	inactive	inactive	inactive	inactive	inactive
CC(C)(C)C(=O)OCOP(=O)(COCCn1cnc2c(N)ncnc21)OCOC(=O)C(C)(C)C	inactive		inactive				inactive	inactive		inactive
COCCO	inactive	inactive	inactive	inactive	inactive	inactive	inactive	inactive		
Oc1ccc(Cc2ccccc2)cc1	inactive		inactive				inactive			inactive
Oc1ccc2c(c1)OCO2	inactive		inactive				inactive	inactive		inactive
Cc1cc(O)ccc1N	30.8 µM (active)	inactive	inactive	inactive	inactive		inactive	54.8 µM (active)		
CCCC(C)C	inactive	inactive	inactive	inactive	inactive	inactive	inactive	inactive		
Cc1cc(C)c(S(=O)(=O)O)cc1N=Nc1cc(S(=O)(=O)O)c2ccccc2c1O	34.4 µM (active)		inactive				54.5 µM (active)	inactive		inactive
CC(=O)OCCc1ccccc1		inactive	inactive	inactive	inactive	inactive	inactive	inactive	inactive	inactive
O=C1CCCCCO1		inactive	inactive	inactive	inactive		inactive	inactive	inactive	inactive
Cc1occc1S	inactive	inactive	inactive	inactive	inactive		inactive	inactive		
c1ccc(OCc2ccc(CCCN3CCOCC3)cc2)cc1		inactive	inactive	inactive	inactive		inactive	inactive	21.1 µM (active)	inactive
